Active and inactive are the calls of the source. Rule for the calls: active = hit-call score of the fitted dose curve at least 0.9, where 1 is the maximum; inactive = score below 0.9.
Assay: BSK_4H_Eotaxin3: BioMAP Diversity Plus: 4H Assay for Eotaxin 3 Biomarker Activity (AID 2283000)
Details: primary human endothelial cells (HUVEC); actives raise or lower the signal
Protocol: BSK_4H is a cell-based, multiplexed-readout assay that uses umbilical vein endothelium, a human vascular primary cell, with measurements taken at 24 hours after chemical dosing in a 96-well plate.BSK_4H_Eotaxin3 is an assay component measured in the BSK_4H assay. It measures Eotaxin-3 antibody related to regulation of gene expression using ELISA technology.Data from the assay component BSK_4H_Eotaxin3 was analyzed into 1 assay endpoint. This assay endpoint, BSK_4H_Eotaxin3, was analyzed with bidirectional fitting relative to DMSO as the negative control and baseline of activity. Using a type of binding reporter, gain or loss-of-signal activity can be used to understand changes in the signaling as they relate to the gene CCL26. Furthermore, this assay endpoint can be referred to as a primary readout, because this assay has produced multiple assay endpoints where this one serves a signaling function. To generalize the intended target to other relatable targets, this assay endpoint is annotated to the cytokine intended target family, where the subfamily is chemotactic factor.
The levels of cell surface (or secreted, indicated by the prefix "s") biomarker endpoints were measured by ELISA. Overt cytotoxicity to cells in confluent adherent cultures (all systems other than the BT system) was assessed by measuring total protein levels using sulforhodamine B (SRB) staining in parallel cultures at the time of biomarker measurements, indicated as SRB endpoints. For proliferation assays for adherent cell types, individual cell types are cultured at sub-confluence and relative cell numbers quantified by SRB staining at time points optimized for each system (48 h: 3C and CASM3C systems; 72 h: BT and HDF3CGF systems; 96 h: SAg system). SRB was performed by staining cells with 0.1% SRB after fixation with 10% TCA and reading wells at 560 nm.Viability and proliferation of PBMC (T cells) was quantified by Alamar Blue reduction for the SAg and BT systems. For PBMC viability (referred to as PBMC Cytotoxicity within the assay endpoint names), cells were plated (75,000/well in a 96-well plate) and then chemical samples added for 1 h before addition of activators, SEB and TSST-1 (20 ng/mL final concentration each). Cells were incubated for 90 h. Then, Alamar Blue (20 uL/well) (Invitrogen, Cat DAL1100) was added for 6 h, and the plates were read with a fluorescence microplate reader at 546/580 nm (excitation/emission). For PBMC proliferation, cells were plated and activated as above but incubated for only 16 h prior to addition of Alamar Blue. Plates were read after 6 h.
With `N#Cc1c[nH]cc1-c1cccc2c1OC(F)(F)O2` the AC50 was 20 µM (active). In the case of `CNC(=O)Oc1cccc2ccccc12`, the AC50 is reported as 20 µM (active). In the case of `Nc1c(Cl)c(Cl)nc(C(=O)O)c1Cl`, the outcome is reported as “inactive”. In the case of `CCCCC(C#N)(Cn1cncn1)c1ccc(Cl)cc1` (stereo not given), the outcome is reported as “inactive”. With `Cc1nc(N(C)C)nc(OC(=O)N(C)C)c1C` the outcome was “inactive”. For `CCCCC(O)(Cn1cncn1)c1ccc(Cl)cc1Cl` (stereo not given), the outcome was “inactive”. With `CCSC(=O)N1CCCCCC1` the outcome was “inactive”. For `CCOP(=S)(OCC)Oc1nc(Cl)n(C(C)C)n1`, the outcome was “inactive”. With `CCOP(=O)(OCC)Oc1nc(Cl)c(Cl)cc1Cl` the AC50 was 30.5 µM (active). With `COP(=O)(OC)O/C(C)=C/C(=O)N(C)C` the outcome was “inactive”. In the case of `Clc1nc(Cl)nc(Nc2ccccc2Cl)n1`, the outcome is reported as “inactive”. With `CC1(C)CCC(=Cc2ccc(Cl)cc2)C1(O)Cn1cncn1` (stereo not given) the outcome was “inactive”. In the case of `COc1cc(OC)nc(NC(=O)NS(=O)(=O)c2ncccc2OCC(F)(F)F)n1`, the outcome is reported as “inactive”. In the case of `Cc1cc(C)nc(Nc2ccccc2)n1`, the outcome is reported as “inactive”. For `Nc1cnn(-c2ccccc2)c(=O)c1Cl`, the outcome was “inactive”. In the case of `Cc1ccc(N=CN(C)C=Nc2ccc(C)cc2C)c(C)c1`, the AC50 is reported as 38.6 µM (active). In the case of `CC(C)Oc1cccc(NC(=O)c2ccccc2C(F)(F)F)c1`, the outcome is reported as “inactive”. In the case of `CC1(C)CON(Cc2ccccc2Cl)C1=O`, the outcome is reported as “inactive”. In the case of `CS(=O)(=O)c1ccc(C(=O)C2C(=O)CCCC2=O)c([N+](=O)[O-])c1`, the outcome is reported as “inactive”. With `CCCN(CC)CC1COC2(CCC(C(C)(C)C)CC2)O1` (stereo not given) the outcome was “inactive”. In the case of `C=CCOC(=O)C(C)(C)OC(=O)c1cc(-n2c(=O)cc(C(F)(F)F)n(C)c2=O)ccc1Cl`, the outcome is reported as “inactive”. With `CC(C)(C)C(=O)C(Oc1ccc(Cl)cc1)n1cncn1` (stereo not given) the outcome was “inactive”. In the case of `Clc1cccc(C(Cl)(Cl)Cl)n1`, the outcome is reported as “inactive”. For `CNC(=O)N(C)c1nnc(C(C)(C)C)s1`, the outcome was “inactive”. With `CCOC(=O)C(C)OC(=O)c1cc(Oc2ccc(C(F)(F)F)cc2Cl)ccc1[N+](=O)[O-]` (stereo not given) the outcome was “inactive”. In the case of `COC(=O)N(C(=O)N1CO[C@@]2(C(=O)OC)Cc3cc(Cl)ccc3C2=N1)c1ccc(OC(F)(F)F)cc1`, the outcome is reported as “inactive”. In the case of `CO/N=C(/C1=NOCCO1)c1ccccc1Oc1ncnc(Oc2ccccc2Cl)c1F`, the AC50 is reported as 27.8 µM (active). In the case of `CC(C)NC(=O)N1CC(=O)N(c2cc(Cl)cc(Cl)c2)C1=O`, the outcome is reported as “inactive”. With `O=C1C2CC=CCC2C(=O)N1SC(Cl)(Cl)Cl` (stereo not given) the outcome was “inactive”. In the case of `CN=C=S`, the outcome is reported as “inactive”. With `Nc1c(Cl)c(F)nc(OCC(=O)O)c1Cl` the outcome was “inactive”. In the case of `CC1(C)C(C(=O)OC(C#N)c2cccc(Oc3ccccc3)c2)C1(C)C` (stereo not given), the outcome is reported as “inactive”. With `CSC(=O)c1c(C(F)F)nc(C(F)(F)F)c(C(=O)SC)c1CC(C)C` the outcome was “inactive”. For `Cn1c(-c2ccccc2)cc(-c2ccccc2)[n+]1C`, the outcome was “inactive”. For `COCC(=O)N(c1c(C)cccc1C)C(C)C(=O)OC` (stereo not given), the outcome was “inactive”. With `CC(C)=CC1C(C(=O)OCc2coc(Cc3ccccc3)c2)C1(C)C` (stereo not given) the AC50 was 8.05 µM (active). For `O=C(O)c1c(Cl)ccc2cc(Cl)cnc12`, the outcome was “inactive”. With `CC(C)Nc1nc(Cl)nc(NC(C)C)n1` the outcome was “inactive”. In the case of `CCC(C)n1c(=O)[nH]c(C)c(Br)c1=O` (stereo not given), the outcome is reported as “inactive”. In the case of `CCOc1cc(C(C)(C)C)ccc1C1COC(c2c(F)cccc2F)=N1` (stereo not given), the AC50 is reported as 29 µM (active).

Source: PubChem BioAssay (EPA / NIEHS)
